This is a sample that favours compounds with a hit; in the whole collection about 2.8% have one here.
KDM5B inh = KDM5B demethylase inhibition; Q9UGL1; KDM5B demethylase, FDH-coupled NADH fluorescence (FDH is formaldehyde dehydrogenase); Potency, µM (doses to about 57.7 µM), hits mostly inhibitors; 220,000 tested, 2.6% active; active = well fitted inhibition curve with a large enough effect; inconclusive = small, poorly fitted or top-dose-only effect; inactive = no such curve, though single readings can be large or run the other way; also: nearly all actives have a fitted effect of over 70% in size
Target sequence (Q9UGL1 whole entry, looked up): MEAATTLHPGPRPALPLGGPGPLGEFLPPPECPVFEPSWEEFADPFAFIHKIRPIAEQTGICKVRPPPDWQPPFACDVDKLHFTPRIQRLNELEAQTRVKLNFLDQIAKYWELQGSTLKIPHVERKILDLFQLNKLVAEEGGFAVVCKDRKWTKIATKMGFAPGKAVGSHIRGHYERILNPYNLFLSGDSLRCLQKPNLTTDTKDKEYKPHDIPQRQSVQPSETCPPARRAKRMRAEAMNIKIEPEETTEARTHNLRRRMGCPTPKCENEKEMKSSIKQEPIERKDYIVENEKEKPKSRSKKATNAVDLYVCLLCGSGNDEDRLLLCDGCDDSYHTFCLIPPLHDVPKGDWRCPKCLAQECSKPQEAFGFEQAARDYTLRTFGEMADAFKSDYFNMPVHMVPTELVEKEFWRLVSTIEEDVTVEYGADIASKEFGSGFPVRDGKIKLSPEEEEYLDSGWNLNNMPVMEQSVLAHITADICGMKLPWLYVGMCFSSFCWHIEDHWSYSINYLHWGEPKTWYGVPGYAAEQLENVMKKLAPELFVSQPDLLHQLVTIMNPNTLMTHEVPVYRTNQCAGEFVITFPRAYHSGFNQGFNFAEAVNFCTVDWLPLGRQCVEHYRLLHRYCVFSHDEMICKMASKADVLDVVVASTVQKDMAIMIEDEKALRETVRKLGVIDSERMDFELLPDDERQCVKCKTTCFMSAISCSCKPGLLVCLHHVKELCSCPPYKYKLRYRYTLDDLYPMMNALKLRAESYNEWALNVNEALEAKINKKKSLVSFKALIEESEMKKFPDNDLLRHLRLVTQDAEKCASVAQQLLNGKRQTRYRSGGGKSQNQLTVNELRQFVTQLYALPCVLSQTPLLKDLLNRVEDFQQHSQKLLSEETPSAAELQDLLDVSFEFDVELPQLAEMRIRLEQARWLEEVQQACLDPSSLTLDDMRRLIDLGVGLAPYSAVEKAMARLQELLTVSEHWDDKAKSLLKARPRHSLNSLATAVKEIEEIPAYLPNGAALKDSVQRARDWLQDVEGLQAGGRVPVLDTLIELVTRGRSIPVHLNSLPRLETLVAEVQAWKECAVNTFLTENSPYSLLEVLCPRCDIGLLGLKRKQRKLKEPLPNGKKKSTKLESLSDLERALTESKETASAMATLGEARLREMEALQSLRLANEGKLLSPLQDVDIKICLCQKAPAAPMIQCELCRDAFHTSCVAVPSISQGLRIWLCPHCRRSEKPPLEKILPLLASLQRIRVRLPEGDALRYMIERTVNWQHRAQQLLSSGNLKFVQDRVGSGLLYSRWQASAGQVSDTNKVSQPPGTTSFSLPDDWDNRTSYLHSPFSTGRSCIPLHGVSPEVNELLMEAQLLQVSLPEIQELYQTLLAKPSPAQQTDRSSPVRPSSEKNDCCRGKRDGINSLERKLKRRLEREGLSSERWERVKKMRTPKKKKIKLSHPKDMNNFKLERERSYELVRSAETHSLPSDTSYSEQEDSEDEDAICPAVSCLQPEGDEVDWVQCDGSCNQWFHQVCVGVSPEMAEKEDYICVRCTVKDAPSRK
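KDM5BΔAP (200 nM final) in 50 mM HEPES pH 7.5, 0.01% Tween-20 was preincubated 10 min at RT with compound over a concentration range. Substrate mix (H3K4me3 12.5 µM, α-KG 25 µM, Fe²⁺, ascorbate, NAD⁺, FDH) was added, and NADH fluorescence change over 30 min gave dose-response curves.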
IP6K1 inhibitor = inhibitors of human IP6K1; Q92551; IP6K1 kinase, ADP-Glo luminescence, 2 h; active compounds read low; activity change, % (series mostly up to about 58 µM); 140,000 tested, 0.81% active; AID 1645851; in the data active = activity change below about -25%
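ADP-Glo luminescence measures ADP made by human IP6K1 during a 2 h RT reaction with ATP/IP6 (mix at 1.3 mM/130 uM); top library doses 57.5 and 19.1 uM final.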
Numbers stand for hits; i = inactive; ? = inconclusive; nt = no result given.

SMILES | KDM5B inh | IP6K1 inhibitor
COCCNc1cc(-c2noc([C@@H]3CCCN3Cc3ccccn3)n2)ccn1 | 31.6µM | i
O=C(NC1CCN(c2nc3ncccc3o2)CC1)C1CC1 | 28µM | i
COc1ccccc1Oc1c(C)oc2cc(OCC(=O)NCc3cccs3)ccc2c1=O | i | nt
O=C(COC(=O)c1nn(-c2ccccc2)c(=O)c2ccccc12)Nc1cccc(C(=O)NC2CC2)c1 | i | nt
COc1ccccc1-c1cccc(C(=O)N2CCC[C@H]2C(=O)NCC2CCCCCC2)c1 | nt | i
CCC(=O)Oc1cccc(C(=O)Nc2ccc(-c3nc4ccccc4o3)cc2)c1 | i | nt
COc1cccc(OC)c1C(=O)Nc1ccc2oc(=O)ccc2c1 | i | nt
CN(C)c1ccc(-c2nnnn2[C@H]2CO[C@H]3[C@@H]2OC[C@@H]3NC(=O)NCc2ccccc2)cc1 | i | i
CN(C)CCN(C)C(=O)c1ccc(-c2ncc3cnc(-c4ccccc4)cn23)cc1 | 32µM | i
O=C(C1CCCC1)N1CCCN(c2ccnc3ccnn23)CC1 | nt | i
CC(C)C[C@@H]1N[C@H](C(=O)NC2CCC2)Cc2cn(CC3CC3)c3cccc1c23 | i | i
COc1ccc(-c2nc(C3CC3)nc3c2CCN(Cc2ccnn2C)CC3)cc1 | ? | i
CC(C)CNC(=O)c1ccc2c(c1)C1(CCCN(CC3CC3)C1)CN2C (stereo unspecified) | 35.5µM | i
c1ccc(Nc2cc3c(cn2)CN(Cc2ccccn2)CCN3)cc1 | 32µM | i
Cn1c(Sc2ncnc3scc(-c4ccccc4)c23)nnc1C(F)(F)F | i | nt
CN(C)C[C@@H]1CN(S(C)(=O)=O)C[C@H]1NC(=O)c1ccncc1 | i | i
COc1ccccc1NC(=O)Cn1nc2c3cc(F)ccc3n(Cc3cccc(C)c3)cc-2c1=O | i | i
CCn1nccc1C(=O)NCc1cc(C)cc2c(C)c(-c3ccccc3)[nH]c12 | 12.6µM | i
COCCNc1nc(-c2ccc(NC(C)=O)cc2)cs1 | i | nt
Cc1ccccc1Cn1cc(-c2ccncc2)cc1C(=O)NC(C)c1ccccn1 (stereo unspecified) | 32µM | i
C=CCOc1c(OC)ccc2c1CN(CC1CC1)C(=O)CCN2C[C@@H](O)COCc1ccccc1 | nt | i
Cc1cccc(CNS(=O)(=O)c2csc(C(N)=O)c2)c1 | i | i
COc1ccccc1-c1cccc(C(=O)N2CCN(C(=O)c3ccccc3F)CC2)c1 | nt | i
O=C(NCc1ccccn1)c1nc2sccn2c1-c1cccc(C(F)(F)F)c1 | nt | i
COc1ccccc1-n1cc(C(=O)N2CCC3(CCNC(=O)CC3)CC2)cn1 | i | i
SMILES | KDM5B inh | IP6K1 inhibitor
NC(=O)Cn1ccc2cc(OCC3CCN(C(=O)Oc4ccccc4Cl)CC3)cnc21 | 28.2µM | i
COc1ccccc1CN1CCNc2cnc(Oc3ccccc3)cc2C1 | ? | i
CCc1ccccc1N1CC(c2nc3ccccc3n2CCCCOc2ccccc2OC)CC1=O (stereo unspecified) | ? | i
Cc1cc(C(=O)N[C@@H]2CN(c3ncccn3)C[C@H]2CO)n(C)n1 | ? | i
O=C(NCc1cccs1)C1CCCN(Cc2cccc(-c3ccsc3)c2)C1 (stereo unspecified) | nt | i
N#CC(C(=O)Nc1cccc(C(F)(F)F)c1)=C1CCCC1 | i | nt
COc1ccc(-c2noc(-c3cccn3CC(=O)NCCc3ccccc3)n2)cc1F | i | i
COc1ccc2cc(C(=O)N3CCC4(CC3)CC(C(=O)N3CCOCC3)N(C)C4)[nH]c2c1 (stereo unspecified) | 25µM | i
COCCNC(=O)c1cc(-c2ccc(C)cc2)c2nncn2n1 | nt | i
CCOc1cc2c(cn1)NCCN(Cc1ccc3[nH]ccc3c1)C2 | 28µM | i
CC(C)C[C@@H]1N[C@H](C(=O)O)Cc2cn(Cc3nccn3C)c3cccc1c23 | 32µM | i
O=C(NCC1CCCO1)c1nnn2cc(-c3ccccc3)[nH]c(=O)c12 (stereo unspecified) | ? | i
COCCOc1cc(-c2noc([C@@H]3CCCN3C3CCN(C(C)=O)CC3)n2)ccn1 | i | i
Cc1cn2nnc(C(=O)NC3CCCCCCC3)c2c(=O)[nH]1 | i | i
NC(=O)CN1C(=O)CO[C@H]2CN(Cc3ccc(C(F)(F)F)cc3)C[C@H]21 | i | i
COc1ccc(Cc2nc3nccc(-c4ccc(F)cc4OC)n3n2)cc1 | 18µM | i
COc1ccccc1N1CCCc2ncc(C(=O)N(C)Cc3ccccc3)cc21 | 35.5µM | i
O=C(CCCc1ccccc1)N1CCC(Cc2nc(-c3ccncc3)n[nH]2)CC1 | i | i
COc1ccc(-c2nc(C)nc3c2CCN(CC2CCCCC2)CC3)cc1 | 28.2µM | i
CCOC(=O)C(C)Oc1cccn2c(=O)c(-c3cc(C)n(-c4ccc(Cl)cc4)n3)c(C)nc12 (stereo unspecified) | 22.4µM | i
O=C(NC1CC1)c1nc(-c2cccc(C(F)(F)F)c2)c2cnccn12 | i | i
CCc1[nH]c(C(=O)OC(C)C(=O)NC2CCCC2)c(C)c1C(=O)OC (stereo unspecified) | i | nt
O=C(NCc1ccc(Cl)nc1)c1cnn2c1CN(C(=O)c1cccnc1)CC2 | i | i
Cc1cc(C)n2nc(C(=O)N3CCC(Cc4cccc(C(N)=O)c4)C3)nc2n1 (stereo unspecified) | i | i
Cc1ccc(C(=O)NCc2nnc3cc(-c4nc(C5CC5)no4)ccn23)cc1 | ? | i
SMILES | KDM5B inh | IP6K1 inhibitor
C#C[C@]1(O)CC[C@H]2[C@@H]3CCc4cc(OC5CCCC5)ccc4[C@H]3CC[C@@]21C | nt | i
CC(=O)N1CCCc2cc(S(=O)(=O)NCc3cccs3)ccc21 | i | nt
O=C(c1nc(-c2cccc(C(F)(F)F)c2)c2cnccn12)N1CCCC1 | 32µM | i
COc1ccc(-c2cc3nc4c(c(=O)n3[nH]2)CN(C(=O)c2ccc3[nH]ccc3c2)CC4)cc1 | 16µM | i
Cc1cc(C)c(CNC(=O)c2nc(-c3cccc(O)c3)cc3c2ccn3C(C)C)c(=O)[nH]1 | ? | i
CN(C)c1ccc(C(=O)C(=O)c2ccccc2)cc1 | i | nt
O=C(O)CCC1CCN(c2cc(NC3CC3)ncn2)CC1 | i | i
COc1ccccc1N1CCCc2ncc(C(=O)NCCOc3ccccc3)cc21 | i | i
CN(C)C[C@@H]1CN(S(C)(=O)=O)C[C@H]1NC(=O)c1ccc2nc[nH]c2c1 | i | i
CCCCS(=O)(=O)N1CCc2n[nH]c(=O)n2CC1 | 20µM | i
CN(C)C[C@@H]1CN(c2ncccn2)C[C@H]1NS(=O)(=O)c1cccs1 | ? | i
COc1ccc(-c2ccc3nc(-c4ccc(Cl)cc4)oc3c2)c(OC)c1OC | i | i
Cc1ccc(C)c(-c2cc3c(=O)n(CCNC(=O)c4ccc(N(C)C)cc4)ccn3n2)c1 | 35µM | i
COCCNc1ncc(-c2ccc(NC(C)=O)cc2)c2c1OCC2 | 35µM | i
Cc1nn(CC(=O)NCCCN2CCCCC2)c(=O)c2nc(-c3ccccc3)sc12 | 31.6µM | i
O=C(Nc1ccc(Cl)nc1)c1ccc2cncn2c1 | ? | i
C=CCNC(=O)c1cccc2c(C)nnn12 | 32µM | i
CCOCCNC(=O)[C@@H]1CCCN1C(=O)c1cccc(-c2ccccc2OC)c1 | nt | i
CN1Cc2nc(-c3ccc4c(c3)OCO4)ccc2OCC1=O | 32µM | i
